PubChem BioAssay (EPA / NIEHS)
Values joined by “and” are separate entries in the source; they are usually repeats but may differ in a detail not shown here. Equal entries are not always repeated. More than one record can exist for a structure, and the calls need not agree. Active and inactive are the calls of the source. Rule for the calls: active = hit-call score of the fitted dose curve at least 0.9, where 1 is the maximum; inactive = score below 0.9.

Target: Nuclear respiratory factor 1 (Homo sapiens) (UniProt Q16656)
Sequence (Q16656 whole entry, looked up): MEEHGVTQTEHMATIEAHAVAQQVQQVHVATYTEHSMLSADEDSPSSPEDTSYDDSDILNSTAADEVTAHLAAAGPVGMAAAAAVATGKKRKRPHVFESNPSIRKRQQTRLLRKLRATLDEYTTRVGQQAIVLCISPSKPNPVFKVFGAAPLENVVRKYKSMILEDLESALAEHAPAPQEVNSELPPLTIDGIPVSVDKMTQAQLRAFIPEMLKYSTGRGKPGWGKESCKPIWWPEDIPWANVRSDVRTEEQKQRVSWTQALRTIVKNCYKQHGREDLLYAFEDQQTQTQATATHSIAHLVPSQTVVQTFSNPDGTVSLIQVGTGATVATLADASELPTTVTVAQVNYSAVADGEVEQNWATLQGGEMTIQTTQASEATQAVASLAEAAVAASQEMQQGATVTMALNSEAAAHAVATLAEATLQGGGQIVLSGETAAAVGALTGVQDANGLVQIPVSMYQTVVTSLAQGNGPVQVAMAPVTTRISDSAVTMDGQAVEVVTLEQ
Experiment: ATG_NRF1_CIS: Attagene CIS-FACTORIAL HepG2 Assay for human Nuclear Respiratory Factor 1 (NRF1) Orphan Gene (AID 2282987)
Conditions: HepG2 NRF1 cis-element reporter, Attagene multiplex; actives raise or lower the signal
Description: ATG_CIS is a cell-based, multiplexed-readout assay that uses HepG2, a human liver cell line, with measurements taken at 24 hours after chemical dosing in a 24-well plate.ATG_NRF1_CIS is one of 52 assay component(s) measured or calculated from the ATG_CIS assay. It is designed to make measurements of mRNA induction, a form of inducible reporter, as detected with fluorescence intensity signals by Reverse transcription polymerase chain reaction (RT-PCR) and Capillary electrophoresis technology.Data from the assay component ATG_NRF1_CIS was analyzed into 1 assay endpoint. This assay endpoint, ATG_NRF1_CIS, was analyzed with bidirectional fitting relative to DMSO as the negative control and baseline of activity. Using a type of inducible reporter, measures of mRNA for gain or loss-of-signal activity can be used to understand the reporter gene at the transcription factor-level as they relate to the gene NRF1. Furthermore, this assay endpoint can be referred to as a primary readout, because this assay has produced multiple assay endpoints where this one serves a reporter gene function. To generalize the intended target to other relatable targets, this assay endpoint is annotated to the dna binding intended target family, where the subfamily is nuclear respiratory factors.
Human liver HepG2 cells are transiently transfected with multiple reporter transcription units (MRTUs) in 6-well plates using FuGene 6 reagent (Roche; 3 ml FuGene/1 mg DNA). The MRTU constructs are regulated by a cis-regulating element (promoter). […] A major difference between the CIS and TRANS system is that in CIS activities of endogenous TFs are measured, whereas the TRANS assay evaluates changes in activities of exogenous, chimeric NR-Gal4 proteins. […] At the end of 24 hour incubation, total RNA was isolated using TriZol reagent (Invitrogen). The isolated RNA is then reverse-transcribed using oligo(dT) primer and Mo-MLV reverse transcriptase (Invitrogen) with DNAse I (Ambion) treatment for 30 min. The one-tenth of the produced cDNA was amplified by PCR using Taq DNA polymerase (Invitrogen) and two reporter sequence-specific primers. The PCR products were fluorescently labeled by primer extension with 6-arboxyfluorescein (6-FAM) 5'-labeled reporter sequence-specific primer (2 min at 95 C, 20 s at 68 C and 10 min at 72 C) and these products were digested with 5U of HpaI (New England Biolabs) for 2h at 37 C. The fragments were purified using Qiaquick PCR columns (Qiagen), analyzed on an ABI 3130xL genetic analyzer (Applied Biosystems) with peak positions identified by using a set of X-rhodamine (ROX)-labeled MapMarker1000 molecular weight standards (BioVentures). The raw capillary electrophoresis data was processed using Attagraph software (Attagene).

Row | SMILES | outcome | AC50
1 | CCCCCOC(C)=O | inactive | 
2 | FC(F)(F)C(F)(F)C(F)(F)C(F)(F)C(F)(F)C(F)(F)I | inactive | 
3 | O=S(=O)(O)c1ccc(N=Nc2c(O)ccc3cc(S(=O)(=O)O)ccc23)cc1 | inactive | 
4 | Cc1ccc(S(=O)(=O)NC(=O)NN2CCCCCC2)cc1 | inactive | 
5 | OCc1c[nH]c2ccccc12 | inactive | 27.2 µM (active)
6 | COS(C)(=O)=O | inactive | 
7 | CCCCC(CC)C(=O)OCCOCCOCCOC(=O)C(CC)CCCC (stereo not given) | inactive | 
8 | CCOc1ccc2[nH]cc(C(=O)NCc3ccccc3)c(=O)c2n1 | inactive | 
9 | O=C(NO)C1(NS(=O)(=O)c2ccc(Oc3ccc(F)cc3)cc2)CCOCC1 | inactive | 
10 | Nc1ccn([C@@H]2O[C@H](CO)[C@@H](O)[C@@H]2O)c(=O)n1 | inactive | 
11 | O=C(Cl)C(F)(F)C(F)(F)C(F)(F)C(=O)Cl | inactive | 
12 | OCCOCCOCCO | inactive | 
13 | c1ccc2cc3ccccc3cc2c1 | inactive | 
14 | Cn1c(=O)c2[nH]cnc2n(C)c1=O | inactive | 
15 | FC(F)C(F)(F)COCC1CO1 (stereo not given) | inactive | 
16 | CC(C)C(=O)Nc1ccc([N+](=O)[O-])c(C(F)(F)F)c1 | inactive | 
17 | FC(F)(F)COC(OCC(F)(F)F)OCC(F)(F)F | inactive | 
18 | C[Si](C)(C)C(F)(F)C(F)(F)C(F)(F)F | inactive | 
19 | CC[C@H](C)C(=O)O[C@H]1C[C@H](O)C=C2C=C[C@H](C)[C@H](CC[C@@H](O)C[C@@H](O)CC(=O)O)[C@H]21 | inactive | 
20 | Cn1cc[nH]c1=S | inactive | 

Row | SMILES | outcome | AC50
21 | NC(N)=O | inactive | 
22 | CC(=O)c1ccccc1 | inactive | 
23 | OCCNCCO | inactive | 
24 | NC(=O)N(O)[C@@H]1COc2cc(OCc3ccccc3)ccc21 | inactive | 
25 | OC(Cn1cncn1)(Cn1cncn1)c1ccc(F)cc1F | inactive | 
26 | CCCCCCCCN(C)C | inactive | 
27 | OCc1ccccc1 | inactive | 
28 | O=C(O)c1cccc(C(=O)O)c1 | inactive | 
29 | OC(O)(C(F)C(O)(O)C(F)(F)F)C(F)(F)F |  | 38.6 µM (active) and 72.7 µM (active)
30 | CCCOc1ccc(S(=O)(=O)N2CCN(CC)CC2)cc1-c1nc2c(CC)n(Cc3ccccn3)nc2c(=O)[nH]1 | inactive | 
31 | c1ccc2ncccc2c1 | inactive | 
32 | CCCC(CCC)C(=O)O | inactive | 
33 | C[C@]12C=CC(=O)C=C1CC[C@H]1[C@@H]3C[C@@H](O)[C@](O)(C(=O)CO)[C@@]3(C)C[C@H](O)[C@@]12F | inactive | 
34 | O=C(O)CO | inactive | 
35 | C=CCc1cc(S(=O)(=O)c2ccc(O)c(CC=C)c2)ccc1O |  | 33.4 µM (active)
36 | NNC(=O)c1ccncc1 | inactive | 
37 | O=C(N[C@H](CO)[C@H](O)c1ccc([N+](=O)[O-])cc1)C(Cl)Cl | inactive | 
38 | CNC(C)=O | inactive | 
39 | COc1cc(C(C)C)c2c(c1)S(=O)(=O)N(COc1cc(=O)n3cccc(OCCN4CCCCC4)c3n1)C2=O | inactive | 
